The campaign covered roughly 310,000 compounds. About 14,000 (4.5%) showed an effect of 50% or more. Effects have a minus sign here. The entries come from a sample that favours strong results as a whole.
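Also: peak tail current of the secondary pulse compared with the same well before compound.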

Chain of human ether-à-go-go-related gene (hERG) potassium channel (Q12809 whole entry, looked up): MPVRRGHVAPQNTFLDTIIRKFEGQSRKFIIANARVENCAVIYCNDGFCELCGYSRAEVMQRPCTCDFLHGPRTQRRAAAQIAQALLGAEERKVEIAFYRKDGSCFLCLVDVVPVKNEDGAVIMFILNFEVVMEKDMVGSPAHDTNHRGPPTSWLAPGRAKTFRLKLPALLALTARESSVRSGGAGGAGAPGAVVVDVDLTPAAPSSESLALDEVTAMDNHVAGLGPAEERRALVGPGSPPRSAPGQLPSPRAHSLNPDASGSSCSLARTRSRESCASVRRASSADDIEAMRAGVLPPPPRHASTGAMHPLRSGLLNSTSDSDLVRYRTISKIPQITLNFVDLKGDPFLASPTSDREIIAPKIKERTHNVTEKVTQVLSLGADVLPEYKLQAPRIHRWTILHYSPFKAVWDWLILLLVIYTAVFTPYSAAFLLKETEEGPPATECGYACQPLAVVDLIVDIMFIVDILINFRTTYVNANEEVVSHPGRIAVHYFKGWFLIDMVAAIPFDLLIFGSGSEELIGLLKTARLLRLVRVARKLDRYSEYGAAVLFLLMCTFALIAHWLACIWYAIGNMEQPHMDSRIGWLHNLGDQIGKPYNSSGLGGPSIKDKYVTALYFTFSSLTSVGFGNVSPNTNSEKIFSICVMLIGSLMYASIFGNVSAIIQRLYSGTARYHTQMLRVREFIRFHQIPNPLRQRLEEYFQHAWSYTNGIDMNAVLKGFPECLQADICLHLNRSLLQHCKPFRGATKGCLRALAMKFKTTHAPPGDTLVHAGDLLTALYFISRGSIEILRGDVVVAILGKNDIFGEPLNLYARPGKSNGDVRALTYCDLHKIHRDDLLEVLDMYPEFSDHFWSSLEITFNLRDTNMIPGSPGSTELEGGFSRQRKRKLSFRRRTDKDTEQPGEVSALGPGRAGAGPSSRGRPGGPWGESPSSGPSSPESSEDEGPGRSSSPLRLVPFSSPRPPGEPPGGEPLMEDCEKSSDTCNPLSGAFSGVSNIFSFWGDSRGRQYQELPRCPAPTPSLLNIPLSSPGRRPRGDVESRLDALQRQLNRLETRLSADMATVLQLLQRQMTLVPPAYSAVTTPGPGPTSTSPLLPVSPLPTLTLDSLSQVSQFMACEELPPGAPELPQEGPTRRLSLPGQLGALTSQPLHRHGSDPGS

The assay has as its target human ether-à-go-go-related gene (hERG) potassium channel (human, UniProt Q12809). Briefly: primary screen, population patch clamp on CHO cells stably expressing hERG; higher = less effect of the substance.
Consider `COc1cc(C)c(Br)cc1S(=O)(=O)NCc1ccccc1`, for which the “hERG current change (%, negative = inhibition) at 10uM” value was 12.9%.

For `O=C(CCOc1ccccc1)Nc1ccnn1C1CCN(Cc2ccccc2)CC1`, the “hERG current change (%, negative = inhibition) at 10uM” value is -50%.

For `Cl.N=c1sccn1CC(=O)Nc1ccc(Cl)cc1[N+](=O)[O-]`, the “hERG current change (%, negative = inhibition) at 10uM” value was -21%.

On to `COc1cc(C(=O)NC(c2ccccc2)c2ccccc2)cc(OC)c1C`, for which the “hERG current change (%, negative = inhibition) at 10uM” value is given as 15.2%.

As to `Cc1cccc(NC(=O)c2ccccc2NC(=O)C(C)(C)C)n1`, the “hERG current change (%, negative = inhibition) at 10uM” value is -0.982%.

Turning to `Cc1ccc(OCC(=O)Nc2ccc3c(c2)nc(CCN2CCOCC2)n3C)cc1`, the “hERG current change (%, negative = inhibition) at 10uM” value is recorded as -51.3%.

Turning to `O=c1c2ccccc2nc(/C=C/c2ccccc2)n1CCCO`, the “hERG current change (%, negative = inhibition) at 10uM” value is -8.23%.

Turning to `CCO[C@@H]1OC(C(=O)NCc2nc3ccccc3[nH]2)=C[C@H](c2csc3ccccc23)[C@H]1CCCO`, the “hERG current change (%, negative = inhibition) at 10uM” value worked out at -34.1%.

As for `Cc1ccc(C)c(C(=O)CSc2n[nH]c(-c3ccncc3)n2)c1`, the “hERG current change (%, negative = inhibition) at 10uM” value worked out at -0.0279%.

For the molecule `Cc1ccc(C2(C(F)(F)F)N=C3Sc4cc(C)cc(C)c4N3C(=O)N2)cc1` (centres unmarked), the “hERG current change (%, negative = inhibition) at 10uM” value is on record as -4.05%.

On to `COc1ccccc1NS(=O)(=O)c1ccc(O)cc1`, for which the “hERG current change (%, negative = inhibition) at 10uM” value is given as 1.44%.

On to `CCN(CC)P(=O)(Nc1ccc([N+](=O)[O-])cc1)c1c(C)nn(CCC#N)c1NC(=O)c1ccc(Cl)cc1` (centres unmarked), for which the “hERG current change (%, negative = inhibition) at 10uM” value was -56.9%.

As to `Cc1ccc(NC(=S)NCCc2c[nH]c3ccccc23)cc1`, the “hERG current change (%, negative = inhibition) at 10uM” value is -1.12%.

Consider `COc1cc(CN2CCN(S(=O)(=O)c3ccc(F)cc3)CC2)cc(OC)c1OC.O=C(O)C(=O)O`, for which the “hERG current change (%, negative = inhibition) at 10uM” value came to -5.89%.

Regarding `Cc1ccc(C)c(CN2CCC(n3nccc3NC(=O)CCCc3ccccc3)CC2)c1`, the “hERG current change (%, negative = inhibition) at 10uM” value is on record as -54.8%.

With `Cc1nc(-c2ccc(F)cc2)c(CC(=O)Nc2cccc(S(=O)(=O)N3CCOCC3)c2)s1`, the “hERG current change (%, negative = inhibition) at 10uM” value is -15.8%.

Consider `Cc1ccc(C(=O)N2CCN(c3ccccc3)CC2)cc1NC(=O)c1ccco1`, for which the “hERG current change (%, negative = inhibition) at 10uM” value came out at -45.7%.

Consider `COCCCN1C(=O)c2ccc(C(=O)OCC(=O)N(C)c3ccccc3)cc2C1=O`, for which the “hERG current change (%, negative = inhibition) at 10uM” value was 2.63%.

As to `CC(C)(C)c1nc(SCC(=O)NCc2cccs2)c2ccccc2n1`, the “hERG current change (%, negative = inhibition) at 10uM” value was -0.222%.

As to `COc1cc(C(=O)Nc2ccc(Br)cc2C(=O)c2ccccc2)cc(OC)c1OC`, the “hERG current change (%, negative = inhibition) at 10uM” value was 12.4%.

Turning to `Cc1cccc(NC(=O)COc2coc(CN3CCN(Cc4ccccc4)CC3)cc2=O)c1`, the “hERG current change (%, negative = inhibition) at 10uM” value was -65%.

As for `COc1cccc(NC(=O)CN(C)C(C)C(=O)Nc2ccc(C#N)cc2)c1` (centres unmarked), the “hERG current change (%, negative = inhibition) at 10uM” value was -59.3%.

Turning to `COC(=O)C1=C(C)N(Cc2ccccc2)C(=O)N[C@H]1c1cccc(C(F)(F)F)c1`, the “hERG current change (%, negative = inhibition) at 10uM” value was -8.04%.

Regarding `CCN(C(=O)Cn1cnc2cc([N+](=O)[O-])ccc2c1=O)C1CCS(=O)(=O)C1` (centres unmarked), the “hERG current change (%, negative = inhibition) at 10uM” value is recorded as 1.53%.

On to `CCN(CC)CCN(C(=O)Cn1nnc(-c2ccc(C)o2)n1)C(C(=O)NC(C)(C)C)c1cccs1` (centres unmarked), for which the “hERG current change (%, negative = inhibition) at 10uM” value worked out at -41.6%.

`O=C(NCCc1ccccc1)c1ccc(CS(=O)(=O)Cc2ccccc2F)o1`: the “hERG current change (%, negative = inhibition) at 10uM” value is recorded as -19.7%.

With `c1cc2c(cc1-c1[nH]ncc1CN1CC3C[C@@H]4CC1C[C@H](C3)C4)OCO2`, the “hERG current change (%, negative = inhibition) at 10uM” value is listed as -44.3%.

For the molecule `CCOC(=O)C1=C(C)N=c2s/c(=C\c3ccc(O)c([N+](=O)[O-])c3)c(=O)n2C1c1ccccc1OC` (centres unmarked), the “hERG current change (%, negative = inhibition) at 10uM” value is -61.7%.

Regarding `CC(C)Cn1c(N)c(C(=O)COC(=O)c2c(O)c(Cl)cc(Cl)c2Cl)c(=O)n(C)c1=O`, the “hERG current change (%, negative = inhibition) at 10uM” value is recorded as -79.8%.

Consider `COCc1ccc([C@@H]2C[C@H]3CN(Cc4cccc(Cl)c4)C(=O)[C@]34CCCN24)o1`, for which the “hERG current change (%, negative = inhibition) at 10uM” value was determined as -31%.

`COC(=O)CCC(=O)NC1CC(C)(C)Cc2c1cnn2-c1ccc(F)cc1` (centres unmarked): the “hERG current change (%, negative = inhibition) at 10uM” value was 4.42%.

As to `O=C(Nc1cccc(S(=O)(=O)N2CCCCC2)c1)c1ccc2c(=O)n3c(nc2c1)CCCCC3`, the “hERG current change (%, negative = inhibition) at 10uM” value is recorded as -64.5%.

`O=C(COC(=O)C1CCN(c2ccc(C(F)(F)F)cn2)CC1)c1ccc(F)cc1`: the “hERG current change (%, negative = inhibition) at 10uM” value turned out to be -0.831%.

Take `CCOC(=O)N1CCN(C(=O)CN(c2cccc(C(F)(F)F)c2)S(C)(=O)=O)CC1`: the “hERG current change (%, negative = inhibition) at 10uM” value was -51.1%.

For the molecule `CC1(C)CC(=O)C=C(C(=O)N2CCCC(C(=O)c3cccc(Cl)c3)C2)O1` (centres unmarked), the “hERG current change (%, negative = inhibition) at 10uM” value is on record as -31%.

Turning to `Cc1ccnc2c(N3C(=O)C4C5c6ccccc6C(c6ccccc65)C4C3=O)cccc12` (centres unmarked), the “hERG current change (%, negative = inhibition) at 10uM” value is -2.78%.

Consider `O=C1c2ccccc2C(=O)c2c1cccc2N1CCN(Cc2ccccc2)CC1`, for which the “hERG current change (%, negative = inhibition) at 10uM” value is reported as -56.9%.

For the molecule `CC(C)C[C@H](NC(=O)N1CC(=O)Nc2ccccc21)C(=O)N[C@@H](Cc1ccccc1)C(=O)O`, the “hERG current change (%, negative = inhibition) at 10uM” value is recorded as 13.2%.

Turning to `Brc1ccccc1CN1CCN(Cc2c[nH]c3ccccc23)CC1.O=C(O)C(=O)O`, the “hERG current change (%, negative = inhibition) at 10uM” value came to -20.1%.

Turning to `Cc1ccnc(NS(=O)(=O)c2ccccc2)c1`, the “hERG current change (%, negative = inhibition) at 10uM” value is given as 15.2%.

Consider `COc1ccc(NC(=O)CN2CCN(CC(=O)Nc3ccc(F)cc3)CC2)cc1Cl`, for which the “hERG current change (%, negative = inhibition) at 10uM” value is -80.5%.

Regarding `Cn1c(SCC(=O)Nc2nc3c(s2)CCCC3)nnc1-c1ccccc1`, the “hERG current change (%, negative = inhibition) at 10uM” value was -16.4%.

In the case of `COC(=O)[C@@]1(Cc2ccc(OC)cc2)[C@H]2c3cc(C(=O)N4CCCC4)n(C[C@H](O)CO)c3C[C@H]2CN1C(=O)c1ccccc1`, the “hERG current change (%, negative = inhibition) at 10uM” value is -1.32%.

Regarding `CCC(=O)NC(c1cc(Cl)c2ccccc2c1O)C1CC1` (centres unmarked), the “hERG current change (%, negative = inhibition) at 10uM” value is recorded as 14.5%.

Consider `Cc1cccc(OCC(=O)OCC(=O)c2c(N)n(C)c(=O)n(C)c2=O)c1C`, for which the “hERG current change (%, negative = inhibition) at 10uM” value is on record as -1.84%.

As for `CN1CCN(CCCNC(=O)CCC(=O)N2CCOc3ccccc32)CC1`, the “hERG current change (%, negative = inhibition) at 10uM” value is recorded as 5.46%.

For `O=C(NCc1ccccc1)c1ccc(N2CCC3(CC2)CC(c2ccccc2)=NO3)c([N+](=O)[O-])c1`, the “hERG current change (%, negative = inhibition) at 10uM” value was 5.28%.

`Cc1ccccc1-c1nc(CN2CCC(C(=O)NCCN3CCOCC3)CC2)c(C)o1`: the “hERG current change (%, negative = inhibition) at 10uM” value came out at -11.4%.

In the case of `CC(C)C(=O)NC(=S)Nc1ccccc1C(F)(F)F`, the “hERG current change (%, negative = inhibition) at 10uM” value stood at 10.4%.

`CCCCC(NC(=O)c1cccc(Br)c1)C(=O)O` (centres unmarked): the “hERG current change (%, negative = inhibition) at 10uM” value is 9.42%.

For the molecule `Cc1cccc(CNc2ncnc3ccc(-c4ccoc4)cc23)c1`, the “hERG current change (%, negative = inhibition) at 10uM” value turned out to be -12.4%.

On to `CNS(=O)(=O)c1cccc(C(=O)NCC2(N3CCCCC3)CCCCC2)c1`, for which the “hERG current change (%, negative = inhibition) at 10uM” value is listed as -18.3%.

`O=C(O)CCN=C1CCCc2ccccc2N1`: the “hERG current change (%, negative = inhibition) at 10uM” value is 7.26%.

These data come from publication PMC4336329 (PLoS ONE, 2015).
